According to the supplement of paper PMC9262897, “Low-cost anti-mycobacterial drug discovery using engineered E. coli” (Nature Communications, 2022):
Structures can show the parent of a compound that is named as a salt. ± gives the standard deviation of the averaged measurements.

How the values were obtained:
Assay in all cases: growth (OD600 after 10 h); higher = more growth (less inhibition)
[1] = tested on: E. coli TESEC Alr+ wild-type control; conditions: compound 0.1 mM; raw OD600 reference: median of DMSO wells 0.241, cell-free background 0.041
Description: (§1)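 TESEC Mtb Alr E. coli, or the Alr+ wild-type control, in 384-well plates with Prestwick library compounds at 0.1 mM and 1% DMSO, across arabinose induction levels of 1E3 to 1E7 nM. Growth is read as OD600 after 10 h at 37 °C in triplicate biological replicates.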

E. coli TESEC Mtb Alr [2] = conditions: compound 0.1 mM
Description: as §1

E. coli TESEC Mtb Asd = conditions: compound 0.1 mM
Description: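 TESEC E. coli strains in which the native enzyme is deleted and replaced by arabinose-inducible Mtb Asd, DapB, CysH or TrpD, each grown in its selective medium. Strains were screened against the Prestwick library at 0.1 mM and 1% DMSO in 384-well format at low and high arabinose induction. Growth is read as OD600 after 10 h in triplicate.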

[3] = tested on: E. coli TESEC Alr+ wild-type control; conditions: compound 0.1 mM; raw OD600 reference: median of DMSO wells 0.49, cell-free background 0.052
Description: (§2)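 TESEC Mtb Alr E. coli (ΔaraC ΔtolC ΔentC Δalr ΔdadX, arabinose-inducible Mtb Alr) or the Alr+ wild-type control strain, grown in defined M9-fructose medium without D-alanine in 96-well plates with Prestwick library compounds at 0.1 mM and 1% DMSO. Low Alr induction is 0.1 µM arabinose and high induction is 10 mM arabinose.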

E. coli TESEC Mtb Alr [4] = conditions: compound 0.1 mM; remark: listed apart in the source
Description: as §2

[5] = arabinose 1000 nM, raw OD600 reference: median of DMSO wells 0.294, cell-free background 0.041
[6] = arabinose 10000 nM, raw OD600 reference: median of DMSO wells 0.264, cell-free background 0.041
[7] = arabinose 100000 nM, raw OD600 reference: median of DMSO wells 0.201, cell-free background 0.041
[8] = arabinose 1000000 nM, raw OD600 reference: median of DMSO wells 0.193, cell-free background 0.041
[9] = arabinose 10000000 nM, raw OD600 reference: median of DMSO wells 0.146, cell-free background 0.041
[10] = arabinose induction (level): High, raw OD600 reference: median of DMSO wells 0.331, cell-free background 0.041
[11] = arabinose induction (level): Low, raw OD600 reference: median of DMSO wells 0.417, cell-free background 0.041
[12] = arabinose 100 nM, raw OD600 reference: median of DMSO wells 0.413, cell-free background 0.052
[13] = arabinose 10000000 nM, raw OD600 reference: median of DMSO wells […], cell-free background 0.052

SMILES	growth [1]	growth (E. coli TESEC Mtb Alr [2]; [5])	growth (E. coli TESEC Mtb Alr [2]; [6])	growth (E. coli TESEC Mtb Alr [2]; [7])	growth (E. coli TESEC Mtb Alr [2]; [8])	growth (E. coli TESEC Mtb Alr [2]; [9])	growth (E. coli TESEC Mtb Asd; [10])	growth (E. coli TESEC Mtb Asd; [11])	growth [3]	growth (E. coli TESEC Mtb Alr [4]; [12])	growth (E. coli TESEC Mtb Alr [4]; [13])
Clc1ccc(C(c2ccccc2Cl)C(Cl)Cl)cc1 (stereo not drawn) [Mitotane]	0.224 ± 0.0027	0.215 ± 0.017	0.224 ± 0.01	0.183 ± 0.012	0.0935 ± 0.018	0.133 ± 0.013	0.213 ± 0.018	0.204 ± 0.018	0.403 ± 0.0086	0.38 ± 0.011	0.0729 ± 0.0022
CC(=O)OCC(=O)NCCCOc1cccc(CN2CCCCC2)c1 [Roxatidine Acetate HCl]	0.241 ± 0.013	0.302 ± 0.0074	0.265 ± 0.008	0.212 ± 0.024	0.186 ± 0.0084	0.139 ± 0.0026	0.29 ± 0.046	0.389 ± 0.023	0.673 ± 0.062	0.408 ± 0.0076	0.3569 ± 0.0035
CO/N=C(\C(=O)N[C@@H]1C(=O)N2C(C(=O)OC(C)OC(C)=O)=C(COC(N)=O)CS[C@H]12)c1ccco1 (stereo partly drawn) [Cefuroxime axetil]	0.148 ± 0.0057	0.115 ± 0.007	0.0663 ± 0.0028	0.124 ± 0.0033	0.166 ± 0.0066	0.158 ± 0.006	0.246 ± 0.023	0.316 ± 0.011	0.427 ± 0.051	0.059 ± 0.0076	0.257 ± 0.011
CN(C)CCCSC(=N)N [Dimaprit dihydrochloride]	0.2627 ± 0.0019	0.308 ± 0.011	0.267 ± 0.0039	0.205 ± 0.014	0.201 ± 0.015	0.131 ± 0.0034	0.255 ± 0.035	0.409 ± 0.093	0.617 ± 0.017	0.406 ± 0.015	0.349 ± 0.019
COc1cc(NS(=O)(=O)c2ccc(N)cc2)nc(OC)n1 [Sulfadimethoxine]	0.2298 ± 0.0014	0.264 ± 0.011	0.177 ± 0.01	0.2126 ± 0.0014	0.106 ± 0.0049	0.139 ± 0.0065	0.266 ± 0.0084	0.403 ± 0.025	0.46 ± 0.053	0.425 ± 0.0055	0.332 ± 0.031
CC(=O)O[C@]1(C(C)=O)CC[C@H]2[C@@H]3C=C(Cl)C4=CC(=O)[C@@H]5C[C@@H]5[C@]4(C)[C@H]3CC[C@@]21C [Cyproterone acetate]	0.1672 ± 0.001	0.168 ± 0.0067	0.125 ± 0.027	0.122 ± 0.0081	0.0693 ± 0.0035	0.0975 ± 0.0046	0.111 ± 0.041	0.109 ± 0.0055	0.355 ± 0.17	0.385 ± 0.035	0.0934 ± 0.024
COc1ccc(/C=C/C(=O)Nc2ccccc2C(=O)O)cc1OC [Tranilast]	0.171 ± 0.0022	0.245 ± 0.0071	0.27 ± 0.0085	0.134 ± 0.011	0.104 ± 0.002	0.126 ± 0.0016	0.218 ± 0.032	0.279 ± 0.082	0.452 ± 0.0089	0.308 ± 0.12	0.15 ± 0.012
Cc1cccc(C)c1NC(=O)C(C)N (stereo not drawn) [Tocainide hydrochloride]	0.26 ± 0.0084	0.318 ± 0.0085	0.269 ± 0.0071	0.187 ± 0.014	0.1844 ± 0.0016	0.145 ± 0.0027	0.209 ± 0.016	0.433 ± 0.031	0.483 ± 0.061	0.4 ± 0.015	0.307 ± 0.023
